Out of some 340,000 compounds screened, about 420 (0.12%) were called active. A call without a number means that no potency is given here. About 10% were inconclusive and are not listed. Calls come from the whole dose curve; as a rule, active = well fitted activation curve with a large enough effect; inconclusive = small, poorly fitted or top-dose-only effect, or another doubt; inactive = no such curve, though single readings can be large or run the other way; cell line not stated here. Only a selection was taken, and actives are over-represented in it overall.
Assay: qHTS for Agonist of gsp, the Etiologic Mutation Responsible for Fibrous Dysplasia/McCune-Albright Syndrome: qHTS; note: nearly all actives have a fitted effect of over 60% in size;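 for activation (cAMP increase): phosphodiesterase inhibitor Ro 20-1724 added with compounds to block cAMP breakdown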
Conditions: gsp mutant cells, cAMP HTRF, 30 min; series mostly up to 76.9 µM
Description: McCune-Albright syndrome (MAS) is a rare disease caused by somatic mutations in Gsgsp), a widely expressed protein central in signal transduction from G-coupled protein receptors (GPCRs). The disease symptoms are diverse, owing to the fact that the patients are mosaics with varying degrees of tissue involvement. Greater than 90% of the mutations in Gs in MAS occur at the R201 position and are equally divided between R201H and R201C. The R201 residue is central in the intrinsic GTPase activity of Gs and the H and C mutations lead to loss of, or impairment of, the GTPase activity. The intrinsic GTPase activity is necessary to terminate the interaction between Gs and adenylate cyclase, and to terminate the cAMP-mediated signaling of the given GPCR pathway. Thus, these activating mutations lead to ligand-independent activation of GPCR pathways. The tissue phenotype is determined by the role of Gs in the function of a given cell, and excess Gs/cAMP signaling in that cell. For example, pituitary somatotrophs overproduce growth hormone in a growth hormone releasing hormone-independent fashion, and gigantism/acromegaly ensues. Skeletal stem cells in the bone marrow behave as if they are under constant parathyroid hormone stimulation and fail to differentiate into osteoblasts and osteocytes, and proliferate as immature osteogenic cells and lead to the marrow fibrosis of fibrous dysplasia of bone. The goal of this project is to identify molecules with stimulatory activity at gsp mutations that will not only allow for in-depth study of the underlying molecular and cellular pathophysiology, but also serve as compounds from which drugs to treat FD/MAS can be developed NIH Chemical Genomics Center [NCGC] NIH Molecular Libraries Probe Centers Network [MLPCN] MLPCN Grant: IRP-FT-DE-2011-01 Assay Submitter (PI): Michael Collins, NIDCR
1.#Seed 2000 cells/well in 6 ul DMEM 10% FBS, 1% Pen/Strep, 0.5 mg/ml G418 2.#Incubate 16-24 hr at 37C, 5% CO2, 95% humidity 3.#Aspirate leaving 1 ul residual volume 4.#Dispense 5 ul/well DPBS + 1 mM CaCl2, 0.5 mM MgCl2, 0.05% BSA, 0.005% Tween 20 5.#Aspirate leaving 2 ul residual volume 6.#Dispense 23 nl/well compounds in DMSO 7.#Dispense 1 ul/well 300 uM Ro-20174 in DMEM 10% FBS 8.#Incubate 30 min at 37C, 5% CO2, 95% humidity 9.#Dispense 1.5 ul/well HTRF reagent: cAMP-d2 in lysis buffer 10.#Dispense 1.5 ul/well HTRF reagent: anti-cAMP antibody-K in lysis buffer 11.#Incubate 30 min at room temperature 12.#Detect HTRF signal using EnVision plate reader
In the case of O=C(O)Cc1sc(-c2ccccc2)nc1-c1cccs1, the Potency is reported as 12.6 µM (active).
In the case of Cc1ccc(-c2ccc(C3=CC(=O)CC(C)(C)C3=O)cc2)cc1, the Potency is reported as “inactive”.
For CCOc1ncccc1C(=O)Nc1ccc2c(c1)OCCO2, the Potency was “inactive”.
With O=C(NC(=S)Nc1ccccc1C(=O)O)c1ccc(-c2ccc(Br)cc2)o1 the Potency was 14.1 µM (active).
With COc1ccc(Cl)cc1NC(=O)CN(C)C(=O)c1cn(-c2ccccc2)nc1-c1cccs1 the Potency was “inactive”.
In the case of C[C@@H]1CN([C@@H](C)CO)C(=O)c2cc(Br)cnc2O[C@H]1CN(C)Cc1ccc(-c2ccccc2)cc1, the Potency is reported as “inactive”.
With Cc1ccc(NC(=O)COC(=O)CN2CCSC2=O)cc1F the Potency was “inactive”.
With C[C@H]1Cn2cnc(C(=O)N[C@@H](Cc3c[nH]c4ccccc34)C(=O)OC(C)(C)C)c2C(=O)N1 the Potency was “inactive”.
In the case of O=C(Nc1ccc(S(=O)(=O)Nc2ncccn2)cc1)c1cncc(Br)c1, the Potency is reported as “inactive”.
For COc1ccc(-c2c3c(=O)n(C)c(=O)n(C)c3cn2NC(C)=O)cc1, the Potency was “inactive”.
For CC(Sc1ccc(S(=O)(=O)N2CCN(C)CC2)cn1)C(=O)NC1CCCC(C)C1C (stereo unspecified), the Potency was “inactive”.
For COc1ccc(CN2C[C@H]3CON(C)[C@H]3C[C@H]2c2ccc(-c3cccc(F)c3)cc2)cc1, the Potency was “inactive”.
In the case of CCOC(=O)c1cc(-c2sc(NC(=O)c3ccccc3)nc2C)n(CCO)n1, the Potency is reported as “inactive”.
For COC(=O)c1ccccc1N=NNc1ccc([N+](=O)[O-])cc1, the Potency was “inactive”.
With CCCCCCn1c(=O)n2n(c1=O)C[C@]1(OC(=O)NCc3ccc(OC)c(OC)c3)CN(S(=O)(=O)c3ccc(C)cc3)C[C@]1(O)C2 the Potency was “inactive”.
With COc1ccc2c(c1)CCCO[C@]21O[C@H](CCO)C[C@H](O)[C@H]1O the Potency was “inactive”.
With Cc1ccc(CCNC(=O)CN2C(=O)CSc3ccc(S(=O)(=O)N4CCOCC4)cc32)cc1 the Potency was “inactive”.
For Cc1cnc(NC(=O)Cn2cnc3c2c(=O)n(C)c(=O)n3C)s1, the activation (cAMP increase) was 0.329% [at 15.4 µM] (inactive).
For Cc1onc(-c2ccccc2)c1-c1nnc(COC(=O)c2ccc(N(C)C)cc2)o1, the Potency was “inactive”.
In the case of CC1=C(C(=O)N(C)C)CC(CC(=O)NCCN2CCOCC2)C(=O)N1Cc1ccccc1 (stereo unspecified), the Potency is reported as “inactive”.
With COc1ccc(OC)c(C(=O)NC2CCCc3c2cnn3-c2cc(C)cc(C)c2)c1 (stereo unspecified) the Potency was “inactive”.
In the case of O=C(NCCS(=O)(=O)N1CCN(c2ccccc2)CC1)c1cc(=O)c2ccccc2o1, the Potency is reported as “inactive”.
In the case of CCCc1c(C)nc2scc(-c3ccc(Cl)cc3)n2c1=O, the Potency is reported as “inactive”.
With CCOc1cc(/C=N/NC(=O)c2c(C)nc3ccc(Cl)cn23)ccc1O the Potency was “inactive”.
For O=C1OCCC1=COCCCCOC=C1CCOC1=O, the Potency was “inactive”.
In the case of CC(=O)Nc1ccc(C=Cc2ccc([N+](=O)[O-])cc2)cc1, the Potency is reported as “inactive”.

— PubChem BioAssay AID624287 (National Center for Advancing Translational Sciences (NCATS), 2012)
Potency is the fitted concentration of half-maximal effect.
